The record followed here is PubChem BioAssay (NCATS).

What all share (experiment): qHTS profiling for inhibitors of Plasmodium falciparum proliferation (AID 504749); also: nearly all actives have a fitted effect of over 60% in size
What all share (conditions): P. falciparum in erythrocytes, SYBR Green DNA, 72 h; series mostly up to 28.7 µM

The subject of one experiment is CP269. A digest of the protocol: (§1)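 Each compound contacts P. falciparum-infected red blood cells for 72 h at 37 C; lysis buffer (Tris, EDTA, saponin, Triton X, SYBR Green I) is added and fluorescence measured next morning; values normalized to controls.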
A further experiment deals with CP286. The essentials:
as §1

In a further experiment the test system is CP291. The essentials: as §1
In another experiment the test system is CP297. The essentials: as §1
The test system of the next experiment is CP305. A digest of the protocol: as §1
Another experiment has as its system CP315. The essentials:
as §1

Another experiment concerns CP325. A digest of the protocol: as §1
A further experiment deals with CP329. A digest of the protocol:
as §1

Another experiment has as its system CP335. A digest of the protocol: as §1
For a further experiment, the system named is DFO2036. The essentials:
as §1

The next experiment concerns DIV14. The essentials: as §1
The subject of a further experiment is DIV17. The essentials: as §1
The test system of another experiment is DIV30. A digest of the protocol:
as §1

Another experiment concerns Dd2. A digest of the protocol: as §1
In another experiment the test system is ECU. The essentials: as §1
For the next experiment, the system named is FAB9. A digest of the protocol: as §1
Another experiment deals with GB4. A digest of the protocol: as §1
A further experiment deals with HB3. The essentials: as §1
For the next experiment, the system named is ICS. A digest of the protocol: as §1
For another experiment, the system named is JCK. A digest of the protocol: as §1

Inconclusive results are not listed. Calls of active or inactive are those of the source. Calls follow the shape of the dose curve; as a rule, active = well fitted inhibition curve with a large enough effect; inconclusive = small, poorly fitted or top-dose-only effect; inactive = flat fitted curve, though single readings scatter.
Potency is read from the fitted curve at half-maximal effect.

With `CCCCCCCCCCCC[n+]1ccc2ccccc2c1`, the Potency is 0.757 µM (active) in the experiment on CP269; 0.224 µM (active) with CP286; 1.2 µM (active) in the experiment with CP291; 1.07 µM (active) with CP297; 0.757 µM (active) in the experiment with CP305; 1.07 µM (active) in the experiment on CP315. Further, the Potency in the experiment on CP325 is 1.2 µM (active); in the experiment with CP329, 0.601 µM (active); in the experiment with CP335 it was 0.953 µM (active); in the experiment on DFO2036, 0.562 µM (active); with DIV14 it was 0.757 µM (active); with DIV17, 0.953 µM (active). Besides, the Potency in the experiment on DIV30 is 1.35 µM (active); in the experiment on Dd2, 0.562 µM (active); with ECU it was 1.26 µM (active); with FAB9 it was 1.58 µM (active); in the experiment on GB4 it was 0.338 µM (active); in the experiment on HB3, 2.51 µM (active). For the same molecule, the Potency in the experiment with ICS was 0.447 µM (active); in the experiment with JCK, 12.6 µM (active).
For `CN1C(=O)CN2CCc3ccccc3C2c2cc(Cl)ccc21` (stereo not drawn), the Potency result in the experiment on CP269, in the experiment with CP286, in the experiment with CP291, in the experiment with CP297, in the experiment on CP305 and with CP315 was “inactive” each time. In addition, the Potency result in the experiment with CP325, in the experiment with CP329, with CP335, in the experiment on DFO2036, in the experiment on Dd2 and with FAB9 was “inactive” throughout. In addition, the Potency entry in the experiment on HB3 and in the experiment with JCK was “inactive” throughout. In addition, in the experiment on DIV17, the Potency is 6.01 µM (active).
On to `O=C(O)CN(CCN(CC(=O)O)CC(=O)O)CC(=O)O`, for which the Potency result with CP269, with CP286, with CP291, with CP297, in the experiment on CP305 and in the experiment on CP315 was “inactive” in each case. Besides, the Potency entry with CP325, with CP329, in the experiment with CP335, with DFO2036, in the experiment on DIV14 and with DIV17 was “inactive” throughout. Further, the Potency result in the experiment on DIV30, in the experiment with Dd2, with ECU, in the experiment on FAB9, in the experiment with GB4 and in the experiment on HB3 was “inactive” throughout. Besides, the Potency entry with JCK was “inactive”.
As for `CCCCC(=O)O[C@]1(C(=O)CO)[C@H](C)C[C@H]2[C@@H]3CCC4=CC(=O)C=C[C@]4(C)[C@@]3(F)[C@@H](O)C[C@@]21C`, the Potency result with CP269, in the experiment on CP286, in the experiment with CP291, with CP297, in the experiment on CP305 and in the experiment on CP315 was “inactive” each time. The Potency result with CP325, with CP329, in the experiment with Dd2, in the experiment on FAB9, in the experiment on HB3 and in the experiment with JCK was “inactive” throughout.
For `O=C(O)c1cc(O)c2c(c1)[O][Bi][O]2`, the Potency entry in the experiment with CP269, in the experiment on CP286, in the experiment with CP291, with CP297, with CP305 and in the experiment with CP315 was “inactive” throughout. Besides, the Potency entry in the experiment with CP325, in the experiment on CP329, in the experiment with DFO2036, in the experiment with DIV14, in the experiment on DIV30 and in the experiment with Dd2 was “inactive” throughout. For the same molecule, the Potency result in the experiment with ECU, with FAB9, in the experiment with GB4, in the experiment with HB3, in the experiment with ICS and with JCK was “inactive” throughout.
Turning to `O=S(=O)(O)c1ccc2c(N=Nc3ccc(S(=O)(=O)O)c4ccccc34)c(O)c(S(=O)(=O)O)cc2c1`, the Potency result in the experiment with CP269, in the experiment with CP286, with CP291, in the experiment with CP297, with CP305 and in the experiment on CP315 was “inactive” each time. The Potency result in the experiment with CP325, in the experiment on CP329, in the experiment on CP335, in the experiment on DFO2036, in the experiment on DIV14 and with DIV17 was “inactive” each time. For the same molecule, the Potency entry with DIV30, in the experiment on Dd2, with ECU, in the experiment on FAB9, in the experiment with GB4 and with HB3 was “inactive” in each case. Further, the Potency entry with ICS and in the experiment with JCK was “inactive” in each case.
For the molecule `Cc1cc(C(=O)NNCc2ccccc2)no1`, the Potency result in the experiment with CP269, in the experiment on CP286, with CP291, in the experiment with CP297, in the experiment on CP305 and with CP315 was “inactive” in each case. Moreover, the Potency result in the experiment on CP325, in the experiment with CP329, in the experiment with CP335, in the experiment on DFO2036, with DIV14 and in the experiment on DIV17 was “inactive” in each case. Moreover, the Potency entry in the experiment on DIV30, with Dd2, with ECU, in the experiment with FAB9, in the experiment on GB4 and with HB3 was “inactive” each time. In addition, the Potency entry in the experiment on ICS and in the experiment on JCK was “inactive” in each case.
With `COC(=O)C1=C(C#N)NC(C)=C(C(=O)OC(C)C)C1c1cccc([N+](=O)[O-])c1` (stereo not drawn), the Potency is 13.5 µM (active) in the experiment on CP269; 10 µM (active) in the experiment with CP286; 16.9 µM (active) in the experiment with CP291; 13.5 µM (active) in the experiment with CP297; 13.5 µM (active) in the experiment on CP305; 15.1 µM (active) in the experiment with CP329. The Potency in the experiment on CP335 was 8.49 µM (active); in the experiment on DFO2036, 12.6 µM (active); with DIV14 it was 7.57 µM (active); with DIV17, 13.5 µM (active); with DIV30, 10.7 µM (active); in the experiment on Dd2, 12.6 µM (active). In addition, the Potency in the experiment on ECU was 10 µM (active); with HB3, 10 µM (active); with ICS it was 7.94 µM (active).
Take `COCC(=O)Nc1cc(Sc2ccccc2)ccc1N=C(NC(=O)OC)NC(=O)OC`: the Potency result in the experiment on CP269, with CP286, in the experiment with CP291, in the experiment on CP297, in the experiment with CP305 and in the experiment on CP315 was “inactive” throughout. Further, the Potency result with CP325, in the experiment with CP329, in the experiment on CP335, with DFO2036, with DIV14 and with DIV17 was “inactive” throughout. The Potency entry in the experiment with DIV30, with Dd2, with ECU, with FAB9, in the experiment with GB4 and with HB3 was “inactive” in each case. Also, the Potency entry in the experiment with JCK was “inactive”.
`CCOc1ccc(N=Nc2ccc(N)cc2N)cc1`: the Potency result in the experiment with CP269, with CP286, in the experiment on CP291, in the experiment with CP297, in the experiment with CP305 and in the experiment on CP315 was “inactive” throughout. Moreover, the Potency entry in the experiment on CP325, in the experiment with CP329, in the experiment on CP335, with DFO2036, with DIV30 and in the experiment on Dd2 was “inactive” throughout. Further, the Potency entry with FAB9, with HB3 and in the experiment with JCK was “inactive” each time.
